This note sets out measurements from PubChem BioAssay AID1402 (National Center for Advancing Translational Sciences (NCATS), 2008).

Results filed as inconclusive are left out. Calls of active or inactive are those of the source. Calls follow the shape of the dose curve; as a rule, active = well fitted curve in the direction sought with a large enough effect in the signal ratio; inconclusive = small, poorly fitted or top-dose-only effect, or effect the other way, or a change in a side signal; inactive = no such curve, though single readings can be large or run the other way; the % refers to the signal ratio.

The target of the test is Lutropin-choriogonadotropic hormone receptor (Homo sapiens) (UniProt P22888). Description: Counterscreen for Agonists of Thyroid Stimulating Hormone Receptor: HTRF Activity in a Luteinizing Hormone Receptor Cell Line. An excerpt:
NIH Chemical Genomics Center [NCGC] NIH Molecular Libraries Screening Centers Network [MLSCN] MLSCN Grant: 1 X01 MH080680-01 PI Name: Dr. Marvin Gershengorn, NIH NCGC Assay Overview: Confirmation of Thyroid Stimulating Hormone Receptor Agonists TSH is an alpha/beta heterodimeric glycoprotein hormone secreted from the anterior pituitary gland which belongs to the glycoprotein hormone family. The actions of TSH are mediated by a seven-transmembrane receptor, which upon TSH binding couples preferentially to the G-alpha (s) protein (Gs), resulting in activation of adenylate cyclase and increase in cyclic adenosine 3', 5' monophosphate (cAMP). The TSH receptor (THSR) is mainly expressed in thyroid follicular cells and regulates their growth and function. […] In order to confirm specificity of the compounds to the TSHR, a confirmatory assay was conducted on a similar family member, the Luteinizing Hormone (LH) receptor, transfected into a HEK 293 cell line, using an orthogonal detection technology to measure cAMP stimulation: antibody-based Homogeneous Time Resolved Fluorescence (HTRF).
NCGC Assay Protocol Summary: Homogeneous Time Resolved Fluorescence (HTRF) cAMP Assay. […] Plates were measured using the Envision plate reader (PerkinElmer, Boston, MA) with excitation at 330 nm and emissions of 615 nm and 660 nm. […]
In general terms: The purpose of a counterscreen is to sort out artefacts and off-target activity.

Chain of Lutropin-choriogonadotropic hormone receptor (Homo sapiens) (P22888 whole entry, looked up): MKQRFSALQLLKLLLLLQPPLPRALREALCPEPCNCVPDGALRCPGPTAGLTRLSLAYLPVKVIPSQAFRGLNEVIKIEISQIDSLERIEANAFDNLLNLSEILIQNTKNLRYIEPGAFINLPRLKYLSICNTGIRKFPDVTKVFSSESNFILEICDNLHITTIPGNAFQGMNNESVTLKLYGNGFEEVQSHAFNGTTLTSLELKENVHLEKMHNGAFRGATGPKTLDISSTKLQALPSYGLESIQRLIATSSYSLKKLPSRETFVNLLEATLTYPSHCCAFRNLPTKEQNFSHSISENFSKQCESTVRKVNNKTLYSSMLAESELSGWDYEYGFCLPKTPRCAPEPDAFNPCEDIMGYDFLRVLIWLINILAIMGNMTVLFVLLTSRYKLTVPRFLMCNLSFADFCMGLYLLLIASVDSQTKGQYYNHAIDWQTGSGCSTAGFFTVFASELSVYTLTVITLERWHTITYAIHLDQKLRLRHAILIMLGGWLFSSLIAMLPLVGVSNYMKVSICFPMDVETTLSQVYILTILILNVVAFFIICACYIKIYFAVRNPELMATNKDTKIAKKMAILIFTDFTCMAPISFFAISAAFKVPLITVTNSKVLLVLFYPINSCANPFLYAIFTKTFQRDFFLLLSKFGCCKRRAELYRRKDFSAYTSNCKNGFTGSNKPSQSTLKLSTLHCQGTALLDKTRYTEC

As to `C=CCN1C(=O)C2(C(C(=O)OC)=C(N)Oc3c2c(=O)oc2ccccc32)c2ccccc21` (configuration not stated), the outcome was inactive.
For `CCOC(=O)C1=C(N)Oc2c(c(=O)oc3ccccc23)C12C(=O)N(C)c1ccccc12` (configuration not stated) the value was “inactive”.
